VACV mCherry inh = vaccinia inhibition (mCherry reporter). Vaccinia virus mCherry reporter infection, fluorescence. Potency, µM (top dose mostly 36.5 µM), for inactives: at the highest dose activity change, negative = inhibition, actives largely listed as inhibitors. 310,000 compounds, 0.63% hits. AID 720579; calls by dose curve; tested in A549 cells; also: potency is read from the fitted curve at half-maximal effect; % is scaled to controls: 0 for no effect and ±100 for the full control effect; nearly all actives have a fitted effect of over 35% in size
CHX counter-1 = affects cycloheximide protein synthesis inhibition readout, counter-screen | cell reporter, cycloheximide protein synthesis inhibition counterscreen | max response, % | 300,000 compounds, 12% hits | AID 2314; in the data active = max response mostly above about 13%, no sharp cut-off; inactive = mostly below about 14%; also: read at 38.3 µM for the half of the compounds with a filed dose; 0% is about no effect
MARV entry inh = inhibitors of Marburg virus binding or cell entry; Marburg virus pseudotyped entry inhibition, cell reporter; 300,000 compounds, 1.8% hits; AID 540276; Potency, µM (series often up to 37.8 µM), for the others: at the highest dose activity change, negative = inhibition, actives largely listed as inhibitors; calls by dose curve; tested in HEK293 cells; also: potency is read from the fitted curve at half-maximal effect; % is scaled to controls: 0 for no effect and ±100 for the full control effect
Shiga inhibitor = Shiga toxin inhibition. Vero cells, Shiga toxin protein synthesis inhibition reporter. inhibition, % at 38.7 µM. 290,000 compounds, 9.2% hits. AID 2315; in the data active = inhibition mostly above about 28%, no sharp cut-off; inactive = mostly below about 43%; also: 0% is about no effect
Lassa entry inh = Lassa virus entry inhibition. Lassa virus pseudotype entry inhibition, cell reporter. Potency, µM (doses to about 37.9 µM), for the others: at the highest dose activity change, negative = inhibition, actives largely listed as inhibitors. 300,000 compounds, 1.2% hits; calls by dose curve; tested in HEK293 cells; also: potency is read from the fitted curve at half-maximal effect; % is scaled to controls: 0 for no effect and ±100 for the full control effect; nearly all actives have a fitted effect of over 50% in size
Vaccinia Venus = vaccinia inhibition (Venus reporter) | Potency, µM (titrated, usually from 36.5 µM), for inactives: top-dose activity change, negative = inhibition, hits mostly inhibitors | 330,000 compounds, 0.46% hits | Vaccinia virus Venus reporter expression, fluorescence | AID 720580; calls by dose curve; tested in A549 cells; also: potency is read from the fitted curve at half-maximal effect; % is scaled to controls: 0 for no effect and ±100 for the full control effect; nearly all actives have a fitted effect of over 30% in size
CHX counter-2 = affects protein synthesis reporter in cycloheximide counter-screen. 510 compounds, 3% hits. AID 2318. Cycloheximide counterscreen, protein synthesis reporter, Shiga toxin assay. Potency, µM (doses to about 38.3 µM), inactives show top-dose activity (activation), actives largely listed as activators. shares compounds with Shiga inhibitor; calls by dose curve; also: potency is read from the fitted curve at half-maximal effect; 0% is about no effect
Active calls of the source: *; i = inactive; u = inconclusive; x = no result shown; [ ] = dose if it differs, or a comment. Only a selection was taken, and hits are over-represented in it overall.

SMILES | VACV mCherry inh | CHX counter-1 | MARV entry inh | Shiga inhibitor | Lassa entry inh | Vaccinia Venus | CHX counter-2
O=C(CCn1cnnn1)Nc1ccccc1 | -5% | 9 | 5% | 22* | u | 4% | -3%
COc1ccc(N2CCN(c3oc(COc4ccccc4Cl)nc3C#N)CC2)cc1 | x | 16 | u | 35* | -29% | x | u
Cc1cc2c(c(-c3cnccn3)c1)OC(CNC(=O)c1ccc(-n3nc(C)cc3C)cc1)C2 (centres undefined) | -17% | x | x | x | x | -12% | x
Nc1ccc2nn(-c3cccc4ccccc34)nc2c1 | -9% | 2 | u | 49* | -10% | 6% | 3%
O=C(/C=C/c1ccc(S(=O)(=O)NCc2ccco2)cc1)N1CCN(c2ccccc2)CC1 | -6% | 4 | u | 66* | -13%[46.1 µM] | -8% | 5%
Cc1cc(C(F)(F)Cl)n2ncc(-c3ccccn3)c2n1 | x | -4 | x | 4 | x | x | x
COC(=O)c1sccc1NC(=O)c1c(Cl)cccc1Cl | x | -1 | x | 61 | x | x | x
Cc1c(C(=O)Nc2nc3ccccc3[nH]2)oc2ccc(Br)cc12 | -13% | 12 | 0% | 14* | -2% | -9% | 10µM*
N#CC(c1ccccc1)C(CC(=O)c1ccccc1)c1ccccc1 (centres undefined) | i | x | x | x | x | -14% | x
CCOC(=O)c1ccc(OCC2c3cc(OC)c(OC)cc3CCN2C(=O)Cc2ccc(OC)c(OC)c2)cc1 (centres undefined) | 4% | x | x | x | u | -7% | x
Cn1c(CCNS(=O)(=O)c2ccccc2)nc2cc([N+](=O)[O-])ccc21 | x | 1 | x | -9 | x | x | x
CCSc1nnc(NC(=O)[C@@H](NC(=O)c2ccc(C(C)(C)C)cc2)C(C)C)s1 | -22% | 8 | -2% | 34* | -4% | -25% | 0%
COc1ccccc1NC(=O)CSc1nnc(CC(=O)Nc2ccccc2F)n1C | -11% | 11 | 10%[46.1 µM] | 56* | 6%[46.1 µM] | -1% | -2%
CCCC(=O)Nc1ccc2c(c1)nc1n2CCOC1 | x | -2 | u | 27 | u | x | x
Cc1ccc(OCC(=O)Nc2nnn(C)n2)c(C)c1 | -9% | 5 | 5% | 83* | 18% | -15% | u
O=C(O)c1ccccc1C(=O)Nc1ccc(-n2nccc2C(F)(F)F)cc1 | x | 9 | x | 31* | x | x | -4%
CN(C)c1ccc(C(=O)NCc2ccc3c(c2)CCO3)cc1 | -5% | 2 | 0%[14.2 µM] | 55* | -10% | -15% | 7%
C=C1CCC(O)C/C1=C/C=C1\CCC[C@]2(C)[C@@H]([C@H](C)CCCC(C)C)CC[C@@H]12 (some centres undefined) | x | 9 | x | 65* | x | x | 0%
COc1ccc(OC)c2c1sc(=NC(=O)c1ccco1)n2C | -9% | -2 | x | -8 | x | -1% | x
O=C(NCC(=O)N1CCN(c2ccccn2)CC1)c1ccc(Br)o1 | -9% | 9 | -3%[46.1 µM] | 36* | 15%[46.1 µM] | -16% | -3%
COc1ccc(NC2=CC(c3ccccc3)N(c3ccc(OC)cc3)C2=O)cc1 (centres undefined) | x | 5 | -10%[14.2 µM] | 65* | -8%[14.3 µM] | x | -2%
Cc1sc(NC(=O)COc2cccc(-n3cnnn3)c2)c(C#N)c1C | x | 2 | u | 75* | -8% | x | 0%
CCCC[C@@H]1C[C@H]1[C@@H](NC(=O)c1ccco1)c1ccc(Cl)cc1 | i | 12 | -8% | 84* | -4% | -10% | 2%
COc1ccc(N2CCN(Cc3nc4c(c(=O)[nH]c(=O)n4C)n3CC(C)=O)CC2)cc1 | i | -2 | x | 30* | x | -12% | -1%
CC1(C)CC(N2CCN(c3ccccc3)CC2)=CC(=[N+]2CCCC2)C1 | u | -9 | u | -15 | u | u | x
SMILES | VACV mCherry inh | CHX counter-1 | MARV entry inh | Shiga inhibitor | Lassa entry inh | Vaccinia Venus | CHX counter-2
O=C(CCN1CCCCC1)N1CCc2c([nH]c3ccccc23)C1c1cccnc1 (centres undefined) | -5% | x | u | x | 2% | -7% | x
CN(C)CCNc1ccc2nnn3c4ccc(O)cc4c(=O)c1c23 | u | x | u | x | -12% | u | x
Cc1ccc(C2(O)CN(c3ccccc3C)C3=[N+]2CCS3)cc1 (centres undefined) | u | -3 | -14% | 48* | 12% | -26% | -1%
O=c1cc(Nc2ccc3c(c2)OCCO3)[nH]c(=O)n1-c1ccc(Br)cc1 | -18% | -2 | u | -1 | u | -16% | x
Cc1ccccc1-c1nc(CN2CCC(C(=O)NCc3ccc(F)cc3)CC2)c(C)o1 | -9% | x | u | x | -12%[46.1 µM] | -20% | x
COc1ccc(-c2cnc[nH]2)cc1 | i | 13 | 9%[46.1 µM] | 78* | 7% | -2% | 1%
O=C(O)C1CCCCC1C(=O)Nc1ccc(-c2ccccc2)cc1 (centres undefined) | -12% | 12 | 5%[46.1 µM] | 53* | 7% | -1% | -1%
COc1cccc(C(=O)c2cn(CC(=O)Nc3cccc(C(F)(F)F)c3)c3nc(C)ccc3c2=O)c1 | -18% | x | x | x | 8%[46.1 µM] | -16% | x
CC(C)c1ccc(NC(=O)N2CCCC2C(=O)Nc2ccc(-n3cnnn3)cc2)cc1 (centres undefined) | i | 14 | 10%[46.1 µM] | 29* | 9%[46.1 µM] | -21% | 2%
O=C(Cc1ccc(Cl)cc1)Nc1ccccc1C(=O)Nc1ccc(C(=O)O)cc1 | i | 0 | x | -6 | x | -5% | x
COc1ccccc1-c1cc(C(=O)N2CCN(c3ccc(F)cc3)CC2)no1 | -2% | 1 | -3% | 36 | -29% | -11% | x
COc1ccc(OC)c(CC2C(=O)Nc3ccc(Br)cc32)c1 (centres undefined) | -18% | x | u | x | u | -27% | x
Cn1ccnc1C(=O)c1ccc(N)cc1 | i | -3 | 20%[46.1 µM] | 4 | -2% | -7% | x
CC(C)(C)C(=O)Cn1ncc(N2CCOCC2)c(Br)c1=O | i | 4 | 23%[46.1 µM] | 26* | -16%[46.1 µM] | -13% | 5%
CC1CCCC(C)N1C(=O)Cn1nnc(-c2ccccc2)n1 (centres undefined) | x | 4 | x | 33* | x | x | -1%
Cc1ccc(C)c(OCCCC(=O)O)c1 | -12% | -2 | u | -6 | -11% | -12% | x
CCOc1ccc2c(c1)c(=O)c(S(=O)(=O)c1ccc(CC)cc1)cn2Cc1cccc(Cl)c1 | -3% | x | 10%[46.1 µM] | x | -14%[46.1 µM] | -2% | x
Cc1cccc(N2CCN(C(=O)CN3C(=O)NC(C)(C4CC4)C3=O)CC2)c1C (centres undefined) | -25% | x | 24% | x | 10% | -18% | x
COC(=O)c1ccc(NC(=O)CSCc2ccccc2)cc1 | x | 14 | u | 49 | 14% | -11% | x
CS(=O)(=O)Nc1ccc(C2=NN(C(=O)c3ccco3)C(c3ccco3)C2)cc1 (centres undefined) | u | 2 | -9% | -15 | u | -29% | x
COc1ccc(NC(=O)CSc2nccn2-c2cccc(OC)c2)cc1 | x | 0 | u | 40* | u | u | 2%
O=C(NCC(=O)N1CCCC(C(F)(F)F)C1)c1ccc(Oc2ccccc2)cc1 (centres undefined) | x | 20 | x | 21* | x | x | -1%
O=C(COC(=O)c1cncc(Br)c1)Nc1nc(-c2ccc(F)cc2)cs1 | -7% | 8 | 16%[46.1 µM] | 27* | -2% | -13% | u

Screens deposited in PubChem by National Center for Advancing Translational Sciences (NCATS).
